Molecules are shown by their SMILES. More than one record can exist for a structure, and the calls need not agree. The source made the active and inactive calls. How the source made its calls: active means hit-call score of the fitted dose curve at least 0.9, where 1 is the maximum; inactive means score below 0.9.

This assay is described as follows: ATG_CMV_CIS: Attagene CIS-FACTORIAL HepG2 Assay for human CMV (Internal Marker) (AID 2282928).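 Further: endpoint acts as a background internal control marker rather than a target.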 To be noted: HepG2 CMV promoter reporter, transcription factor profiling; actives raise or lower the signal. On the procedure:
ATG_CIS is a cell-based, multiplexed-readout assay that uses HepG2, a human liver cell line, with measurements taken at 24 hours after chemical dosing in a 24-well plate.ATG_CMV_CIS is one of 52 assay component(s) measured or calculated from the ATG_CIS assay. It is designed to make measurements of mRNA induction, a form of inducible reporter, as detected with fluorescence intensity signals by Reverse transcription polymerase chain reaction (RT-PCR) and Capillary electrophoresis technology.Data from the assay component ATG_CMV_CIS was analyzed into 1 assay endpoint. This assay endpoint, ATG_CMV_CIS, was analyzed with bidirectional fitting relative to DMSO as the negative control and baseline of activity. Using a type of inducible reporter, measures of mRNA for gain or loss-of-signal activity can be used to understand the background control at the transcription factor-level as they relate to the gene . Furthermore, this assay endpoint can be referred to as a secondary readout, because this assay has produced multiple assay endpoints where this one serves a background control function. To generalize the intended target to other relatable targets, this assay endpoint is annotated to the background measurement intended target family, where the subfamily is internal marker.
Human liver HepG2 cells are transiently transfected with multiple reporter transcription units (MRTUs) in 6-well plates using FuGene 6 reagent (Roche; 3 ml FuGene/1 mg DNA). The MRTU constructs are regulated by a cis-regulating element (promoter). […] A major difference between the CIS and TRANS system is that in CIS activities of endogenous TFs are measured, whereas the TRANS assay evaluates changes in activities of exogenous, chimeric NR-Gal4 proteins. […] At the end of 24 hour incubation, total RNA was isolated using TriZol reagent (Invitrogen). The isolated RNA is then reverse-transcribed using oligo(dT) primer and Mo-MLV reverse transcriptase (Invitrogen) with DNAse I (Ambion) treatment for 30 min. The one-tenth of the produced cDNA was amplified by PCR using Taq DNA polymerase (Invitrogen) and two reporter sequence-specific primers. The PCR products were fluorescently labeled by primer extension with 6-arboxyfluorescein (6-FAM) 5'-labeled reporter sequence-specific primer (2 min at 95 C, 20 s at 68 C and 10 min at 72 C) and these products were digested with 5U of HpaI (New England Biolabs) for 2h at 37 C. The fragments were purified using Qiaquick PCR columns (Qiagen), analyzed on an ABI 3130xL genetic analyzer (Applied Biosystems) with peak positions identified by using a set of X-rhodamine (ROX)-labeled MapMarker1000 molecular weight standards (BioVentures). The raw capillary electrophoresis data was processed using Attagraph software (Attagene).
As for `CC(C)(O)CCc1ccccc1`, the compound was called inactive. On to `CC(=O)OC(C)(C)C`, for which the call was inactive. On to `CC1(C)[C@H](C=C(Cl)Cl)[C@H]1C(=O)OCc1cccc(Oc2ccccc2)c1`, for which the result was inactive.

Turning to `CCOC(=O)C(=O)OCC`, the compound was classed as inactive. As for `CC1=CCC(C(C)(C)O)CC1` (stereo not given), the result was inactive.

Regarding `CC(=O)OC/C=C(C)/C=C/C=C(C)/C=C/C1=C(C)CCCC1(C)C`, the call was inactive. As usually defined, the AC50 is the midpoint of the concentration-response curve, whichever way the signal moves. Take `C[C@]12CC[C@@H]3c4ccc(O)cc4CC[C@H]3[C@@H]1CC[C@@H]2O`: the compound was classed as inactive and the concentration at half-maximal activity (AC50) is 19.5 µM (active) [middle of 4 runs]. For the compound `CCC(=O)OC/C=C(\C)CCC=C(C)C`, the call was inactive. Still for that read-out and setting: the same measure for `c1ccc2scnc2c1`: “inactive”; for `CCCCC1CCCCC(=O)O1` (stereo not given): “inactive”. For the compound `CCCCCCCC1CCCC1=O` (stereo not given), the compound was classed as inactive. Consider `C=C(C)C(=O)OCCN(C)C`, for which the outcome was inactive. Consider `Cc1ccc(C(C)(C)O)cc1`, for which the compound was called inactive. Take `CC(=O)C1C(=O)C=C(C)OC1=O` (stereo not given): the result was inactive. The same measure, in the same setting: the same measure for `OCCCO`: “inactive”. Regarding `CCCCOCCOCCO`, the result was inactive.

With `O=C(O)c1ccccc1O`, the compound was called inactive. Still for that read-out and setting: then `C=C(C)C(N)=O`, with “inactive”; and `N#CCCNCCC#N`, with “inactive”. Regarding `O=C(OCc1ccccc1)c1ccccc1O`, the concentration at half-maximal activity (AC50) is 64.1 µM (active). Consider `C=CCCCCCCCCC(=O)OCC`, for which the call was inactive.

On to `CC(C)N1C(=O)c2ccccc2C1=O`, for which the compound was classed as inactive.

Turning to `CC(=O)C1=C(C)[C@@H]2C[C@@]3(C1)[C@H](C)CC[C@H]3C2(C)C`, the AC50 was 68.8 µM (active). For the compound `CCC(C)COC(=O)CC(C)C` (stereo not given), the result was inactive. Regarding `O=C1CCC(=O)N1`, the call was inactive. Same read-out and setting: then `CN(C)c1ccc(C=O)cc1`, with “inactive”. As to `CCCCCCCCCCCCCC(=O)OCC`, the outcome was inactive. Still for that read-out and setting: then `c1ccc2c(c1)-c1ccc3ccc4cccc5cc-2c1c3c45`, with “inactive”. Same read-out and setting: the same measure for `CCCCOCC(C)OCC(C)O` (stereo not given): “inactive”; for `CCCCCC1CCC(=O)O1` (stereo not given): “inactive”; for `C[C@H](CCC(=O)O)[C@H]1CC[C@H]2[C@@H]3CC[C@@H]4C[C@H](O)CC[C@]4(C)[C@H]3CC[C@]12C`: “inactive”.

As to `CCCCOCCOC(=O)c1ccccc1C(=O)OCCOCCCC`, the compound was called inactive.

Turning to `CCOc1ccc(NC(C)=O)cc1`, the outcome was inactive.

On to `CCCO[Si](OCCC)(OCCC)OCCC`, for which the result was inactive. On to `C=CC(C)CCCC(C)(C)O` (stereo not given), for which the compound was called inactive.

Regarding `NC(=O)c1cnccn1`, the call was inactive. On to `CCCCN(CCCC)CCCCCCN(CCCC)CCCC`, for which the outcome was inactive. As to `CCCCCCCCCCCCN1CCOCC1`, the AC50 is 44.8 µM (active). Still for that read-out and setting: the same measure for `CCC(C)(C)c1cc(O)c(C(C)(C)CC)cc1O`: 54.3 µM (active).

The record behind these values is PubChem BioAssay (EPA / NIEHS).
